For one assay, the system named is Plasmodium falciparum. The experiment in a line: GSK_TCMDC: Inhibition of Plasmodium falciparum Dd2 in whole red blood cells, using parasite LDH activity as an index of growth. Test compounds present at 2uM. Format: functional.
Regarding `O=C(/C=C/c1ccc(Cl)c(Cl)c1)NCCCCCN1CCC(NC(=O)c2cc(Cl)ccc2F)CC1`, the Inhibition (usually the drop in the measured response relative to a control, in per cent) was determined as 32%.

As to `COc1cccc(CN(C(=O)Nc2ccccc2F)[C@H]2C[C@H]3C(=O)Nc4cc(F)ccc4C(=O)N3C2)c1`, the Inhibition is recorded as 75%.

With `CN1CCC(N2CCN(c3ccc4c(=O)nc(CCc5cccc(F)c5F)n(CC(=O)N(C)Cc5ccc(-c6ccc(C(F)(F)F)cc6)cc5)c4n3)CC2)CC1.O=C(O)C(O)C(O)C(=O)O`, the Inhibition turned out to be 99%.

For the molecule `CN1CCN(Cc2c(O)ccc3c(=O)c(Oc4ccc(C(C)(C)C)cc4)c(C(F)(F)F)oc23)CC1`, the Inhibition was found to be 88%.

With `COc1ccc(Nc2nc(NC3CCN(Cc4ccccc4)CC3)cc(-c3ccncc3)n2)cc1`, the Inhibition was found to be 40%.

`O=C(NC1CCN(Cc2cccc(C(F)(F)F)c2)CC1)c1ccc(-c2cccc(Cl)c2)s1.O=C(O)C(F)(F)F` registered an Inhibition of 33%.

`COc1ccc(C2CC(c3cccs3)=NN2C(=O)COc2cccc3c2CCCC3O)cc1OC` (configuration not stated) displayed an Inhibition of 62%.

In turn, `COc1ccc(NC(=O)NC2CCN(CCCCCNC(=O)/C=C/c3ccc(Cl)c(Cl)c3)C2)c(OC)c1` (configuration not stated) returned an Inhibition of 9%.

`CCOC(=O)COc1cccc(CNc2ccc3nc(N)nc(N)c3c2)c1` came in with an Inhibition of 99%.

In turn, `CN(C)c1ccc(CN2CCC(NC(=O)c3ccc(-c4ccccc4Cl)s3)CC2)cc1.O=C(O)C(F)(F)F` showed an Inhibition of 27%.

Molecule `N#Cc1ccc(N(CCOC(=O)c2ccccc2)Cc2ccccc2C(F)(F)F)cc1C(F)(F)F` yielded an Inhibition of 67%.

`CC(=O)Nc1ccc(C(=O)Nc2cccc(-c3cccc(-c4nc5cc(C(F)(F)F)ccc5[nH]4)c3)c2)cn1` registered an Inhibition of 97%.

With `N=C(N)Nc1nc(-c2cccc(NC(=O)NCc3cccc4ccccc34)c2)cs1`, the Inhibition stood at 32%.

With `CCNC(=O)N1CCN(c2nc(-c3ccccc3)nc(COC)c2Cc2ccc(C)cc2)CC1`, the Inhibition is on record as 94%.

As to `Cc1nc2c(s1)c(=O)cc(CCc1cccc(F)c1F)n2CC(=O)N(Cc1ccc(-c2ccc(C(F)(F)F)cc2)cc1)C1CCN(C(C)C)CC1.O=C(O)C(O)C(O)C(=O)O`, the Inhibition worked out at 82%.

Consider `CCOC(=O)c1c(CSc2ccccc2)oc2cc(CN(C)C)c(O)c(Cl)c12`, for which the Inhibition is 70%.

On to `CCOc1cc(C)ccc1C1CCN(CCCCNC(=O)c2ccc(-c3ccc(C(F)(F)F)cn3)cc2)CC1.Cl`, for which the Inhibition came to 45%.

On to `CCN(CCO)CCCC(C)Nc1ccnc2cc(Cl)ccc12.O=S(=O)(O)O` (configuration not stated) [HYDROXYCHLOROQUINE SULFATE], for which the Inhibition amounted to 0%.

Take `O=[N+]([O-])c1ccc2nc(Nc3ccc(Cl)c(Cl)c3)c(Nc3ccc(Cl)c(Cl)c3)nc2c1`: the Inhibition is given as 99%.

Take `CCCCCCCC1CC(CC(=O)Nc2ccnc3ccc(OC)cc23)CN1C(=O)OC(C)(C)C` (configuration not stated): the Inhibition worked out at 34%.

The molecule `CN(C)CCCNCc1ccc(-c2ccc(CNCCOc3ccccc3)cc2)cc1.O=C(O)C(F)(F)F` returned an Inhibition of 53%.

For the molecule `Cc1ccc(CNC(=N)NC(=O)c2nc(Cl)c(NCc3ccc(Cl)cc3)nc2N)c(C)c1`, the Inhibition is reported as 100%.

The molecule `COc1cc(F)c2ncc(Cl)c(CCN3CCC(NCc4ccc5c(c4)NC(=O)CS5)CC3)c2c1.Cl` showed an Inhibition of 85%.

Turning to `CCCS(=O)(=O)N1CCC(CO)(Cc2ccccc2C(F)(F)F)CC1`, the Inhibition is 57%.

`CCCCCCN1CCN(Cc2cccc(NC(=O)c3cccc(OCC)c3)c2)CC1.O=C(O)C(F)(F)F` registered an Inhibition of 48%.

Turning to `CCCCCN1CCCC(CNS(=O)(=O)c2cccc(C(=O)Nc3ccc(C(F)(F)F)cc3)c2)C1.O=C(O)C(F)(F)F` (configuration not stated), the Inhibition stood at 2%.

Turning to `O=C(Nc1ccc(N2CCN(Cc3cccc(F)c3)CC2)cc1)c1cccs1.O=C(O)C(F)(F)F`, the Inhibition is 92%.

The next assay relates to HepG2. The experiment in a line: GSK_TCMDC: Percent inhibition of human HepG2 cell line. Test compounds present at 10uM. It counts as functional.
`Cc1c(CCNC(=O)CCCN2CC(C)CC(C)C2)c2ccccc2n1C.Cl` (configuration not stated): the Inhibition is 8%.

The molecule `CC(Cc1ccc(Cl)cc1)Nc1nc(NC2CCCC2)nc(N2CCC(C#N)(c3ccccc3)CC2)n1` (configuration not stated) returned an Inhibition of 15%.

`OC(CNc1ccnc(Nc2ccccc2)n1)c1cccc(C(F)(F)F)c1` (configuration not stated) had an Inhibition of 16%.

Turning to `Cc1ccccc1C1CCN(C2CCC(NC(=O)c3cc4cc(Cl)ccc4o3)CC2)CC1` (configuration not stated), the Inhibition was 22%.

In the case of `Cc1nc2ccc3ccc(CNc4ccc5c(c4)CN([C@H](CCC(=O)O)C(=O)O)C5=O)cc3c2c(=O)[nH]1`, the Inhibition is on record as 38%.

In the case of `Cc1ccc(Nc2ccnc(Nc3ccc(C)c(F)c3)n2)cc1O.Cl`, the Inhibition is 4%.

In turn, `COc1ccc(NS(=O)(=O)c2cccc(C(=O)Nc3ccc(C(F)(F)F)cc3)c2)cc1N1CCN(CC(C)C)CC1.O=C(O)C(F)(F)F` showed an Inhibition of 5%.

For `CCC(CC)(Cc1ccccc1)NC(=O)[C@H](CC1CCCCC1)Nc1ccc(C#N)c2ccccc12.O=C(O)C(F)(F)F`, the Inhibition was 4%.

In turn, `CC1CC1C(=O)NC1CCN(CC2(c3ccccc3)CCCCC2)CC1` (configuration not stated) gave an Inhibition of 0%.

On to `Cc1ccc(Nc2nc3cc(N(C)c4ccnc(Nc5cccc(CCS(C)(=O)=O)c5)n4)ccc3n2C)cc1.O=C(O)C(F)(F)F`, for which the Inhibition stood at 78%.

In turn, `CC(C)CCn1c(Sc2ccc([N+](=O)[O-])cc2C(F)(F)F)nnc1-c1ccccc1Cl` had an Inhibition of 0%.

Molecule `O=C(Nc1cccc(-c2ccc(-c3nc4cc(C(F)(F)F)ccc4[nH]3)cc2)c1)Nc1ccc(F)c(F)c1F` gave an Inhibition of 45%.

`c1ccc(OCCOc2ccc(Nc3ccnc4cc5ccccc5cc34)cc2)cc1`: the Inhibition turned out to be 44%.

The molecule `O=C(/C=C/c1ccc(Cl)c(Cl)c1)NCCCCCN1CCC(NC(=O)c2cc(Cl)ccc2F)CC1` gave an Inhibition of 48%.

The molecule `COc1cccc(CN(C(=O)Nc2ccccc2F)[C@H]2C[C@H]3C(=O)Nc4cc(F)ccc4C(=O)N3C2)c1` returned an Inhibition of 0%.

Consider `CN1CCC(N2CCN(c3ccc4c(=O)nc(CCc5cccc(F)c5F)n(CC(=O)N(C)Cc5ccc(-c6ccc(C(F)(F)F)cc6)cc5)c4n3)CC2)CC1.O=C(O)C(O)C(O)C(=O)O`, for which the Inhibition is on record as 15%.

Regarding `CN1CCN(Cc2c(O)ccc3c(=O)c(Oc4ccc(C(C)(C)C)cc4)c(C(F)(F)F)oc23)CC1`, the Inhibition was found to be 0%.

Take `COc1ccc(Nc2nc(NC3CCN(Cc4ccccc4)CC3)cc(-c3ccncc3)n2)cc1`: the Inhibition is reported as 26%.

Molecule `O=C(NC1CCN(Cc2cccc(C(F)(F)F)c2)CC1)c1ccc(-c2cccc(Cl)c2)s1.O=C(O)C(F)(F)F` displayed an Inhibition of 26%.

The molecule `COc1ccc(C2CC(c3cccs3)=NN2C(=O)COc2cccc3c2CCCC3O)cc1OC` (configuration not stated) returned an Inhibition of 5%.

Molecule `COc1ccc(NC(=O)NC2CCN(CCCCCNC(=O)/C=C/c3ccc(Cl)c(Cl)c3)C2)c(OC)c1` (configuration not stated) returned an Inhibition of 24%.

`CCOC(=O)COc1cccc(CNc2ccc3nc(N)nc(N)c3c2)c1` displayed an Inhibition of 18%.

`CN(C)c1ccc(CN2CCC(NC(=O)c3ccc(-c4ccccc4Cl)s3)CC2)cc1.O=C(O)C(F)(F)F` had an Inhibition of 35%.

Molecule `N#Cc1ccc(N(CCOC(=O)c2ccccc2)Cc2ccccc2C(F)(F)F)cc1C(F)(F)F` yielded an Inhibition of 6%.

Consider `CC(=O)Nc1ccc(C(=O)Nc2cccc(-c3cccc(-c4nc5cc(C(F)(F)F)ccc5[nH]4)c3)c2)cn1`, for which the Inhibition was 8%.

`N=C(N)Nc1nc(-c2cccc(NC(=O)NCc3cccc4ccccc34)c2)cs1`: the Inhibition was 14%.

As to `CCNC(=O)N1CCN(c2nc(-c3ccccc3)nc(COC)c2Cc2ccc(C)cc2)CC1`, the Inhibition is given as 27%.

In the case of `Cc1nc2c(s1)c(=O)cc(CCc1cccc(F)c1F)n2CC(=O)N(Cc1ccc(-c2ccc(C(F)(F)F)cc2)cc1)C1CCN(C(C)C)CC1.O=C(O)C(O)C(O)C(=O)O`, the Inhibition stood at 98%.

`CCOC(=O)c1c(CSc2ccccc2)oc2cc(CN(C)C)c(O)c(Cl)c12` returned an Inhibition of 12%.

`CCOc1cc(C)ccc1C1CCN(CCCCNC(=O)c2ccc(-c3ccc(C(F)(F)F)cn3)cc2)CC1.Cl` had an Inhibition of 55%.

`CCN(CCO)CCCC(C)Nc1ccnc2cc(Cl)ccc12.O=S(=O)(O)O` (configuration not stated) [HYDROXYCHLOROQUINE SULFATE] returned an Inhibition of 3%.

`O=[N+]([O-])c1ccc2nc(Nc3ccc(Cl)c(Cl)c3)c(Nc3ccc(Cl)c(Cl)c3)nc2c1` returned an Inhibition of 1%.

Regarding `CCCCCCCC1CC(CC(=O)Nc2ccnc3ccc(OC)cc23)CN1C(=O)OC(C)(C)C` (configuration not stated), the Inhibition is 1%.

As for `CN(C)CCCNCc1ccc(-c2ccc(CNCCOc3ccccc3)cc2)cc1.O=C(O)C(F)(F)F`, the Inhibition is reported as 27%.

`Cc1ccc(CNC(=N)NC(=O)c2nc(Cl)c(NCc3ccc(Cl)cc3)nc2N)c(C)c1` had an Inhibition of 28%.

The molecule `COc1cc(F)c2ncc(Cl)c(CCN3CCC(NCc4ccc5c(c4)NC(=O)CS5)CC3)c2c1.Cl` had an Inhibition of 27%.

Molecule `CCCS(=O)(=O)N1CCC(CO)(Cc2ccccc2C(F)(F)F)CC1` came in with an Inhibition of 0%.

Molecule `CCCCCCN1CCN(Cc2cccc(NC(=O)c3cccc(OCC)c3)c2)CC1.O=C(O)C(F)(F)F` had an Inhibition of 65%.

Take `CCCCCN1CCCC(CNS(=O)(=O)c2cccc(C(=O)Nc3ccc(C(F)(F)F)cc3)c2)C1.O=C(O)C(F)(F)F` (configuration not stated): the Inhibition came to 27%.

Take `O=C(Nc1ccc(N2CCN(Cc3cccc(F)c3)CC2)cc1)c1cccs1.O=C(O)C(F)(F)F`: the Inhibition came to 0%.

The values are drawn from ChEMBL document CHEMBL1157539, “Thousands of chemical starting points for antimalarial lead identification” (Nature, 2010).
